Records with an inconclusive call do not appear. The source made the active and inactive calls. Calls come from the whole dose curve; as a rule, active = well fitted inhibition curve with a large enough effect; inconclusive = small, poorly fitted or top-dose-only effect; inactive = flat fitted curve, though single readings scatter.
These molecules were tested on CRL-7250 (assay: Cytotoxic Profiling of Annotated Libraries Using Quantitative High-Throughput Screening (AID 1296008; note: nearly all actives have a fitted effect of over 60% in size)). Conditions: Five cell lines viability, CellTiter-Glo ATP luminescence, 48-72 h; max response: hits give low values.
How it was run: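 Cytotoxicity was measured as CellTiter-Glo ATP luminescence, read after 10 min at room temperature. Compound treatment of the cells lasted 48 or 72 hr at 37 degrees Celsius in a qHTS format.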
% is set by controls: 0 for no effect and ±100 for the full control effect; potency is the fitted concentration of half-maximal effect.

Row | SMILES | max response | Potency | outcome
1 | CC(CCC1(O)OC2CC3C4CCC5CC(O[C@@H]6O[C@H](CO)[C@@H](O)[C@H](O)[C@H]6O[C@@H]6O[C@@H](C)[C@H](O)[C@@H](O)[C@H]6O)C(O)CC5(C)C4CCC3(C)C2C1C)CO[C@@H]1O[C@H](CO)[C@@H](O)[C@H](O)[C@H]1O (stereo partly specified) | -4.35% (inactive) |  | 
2 | O=C(O)CC1CCC(c2ccc(-c3ccc4nc(C(=O)NCc5ccc(OC(F)(F)F)cc5)cn4c3)cc2)CC1 (stereo unspecified) | 4.28% (inactive) |  | 
3 | CC(C)(O)CC(CO)NC(=O)CC(O)CC(=O)Cc1ccccc1 (stereo unspecified) | 2.18% (inactive) |  | 
4 | CCOc1cc2ncc(C#N)c(Nc3ccc(F)c(Cl)c3)c2cc1NC(=O)/C=C/CN(C)C |  | 0.651 µM (active) | 
5 | COc1ccc(C2(O)CCC(N3CC[C@@H](NC(=O)CNC(=O)c4cccc(C(F)(F)F)c4)C3)CC2)cn1 (stereo partly specified) | -18% (inactive) |  | 
6 | C=C[C@H]1[C@H](O[C@@H]2O[C@H](CO)[C@@H](O)[C@H](O)[C@H]2O)OC=C(C(=O)OC)[C@H]1C[C@@H]1c2cc(O)c(O)cc2CCN1C(C)=O | -23.5% (inactive) |  | 
7 | CC1(C(=O)O)CCCC2(C)C3CCC4CC3(CCC12)CC4=O (stereo unspecified) | -1.87% (inactive) |  | 
8 | COc1c2c(c(C)c3c1C(=O)OC3)O[C@@]1(C)CCC3(C(C)(C)O)OC(=O)CC[C@]3(C)[C@H]1C2 (stereo partly specified) | -2.51% (inactive) |  | 
9 | C[C@@H]([C@@H](O)c1ccc(O)cc1)N1CCC(O)(c2ccccc2)CC1 | 0.694% (inactive) |  | 
10 | CC(/C=C/C1=CC2=CC(=O)C(C)(O)C(O)C2=CO1)=C\C(C)CCO (stereo unspecified) | -1.14% (inactive) |  | 
11 | O=C(Cc1ccc(-c2ccccc2)cc1)NC1CCC1 |  |  | inactive
12 | NC(=O)c1cnc(NCCc2ccc(O)c(Cl)c2)nc1NCc1ccccc1 |  | 7.31 µM (active) | 
13 | CC(C)=CCC[C@](C)(O[C@@H]1O[C@H](CO)[C@@H](O)[C@H](O)[C@H]1O)[C@H]1CC[C@]2(C)[C@@H]1[C@H](O)CC1[C@@]3(C)CC[C@H](O)C(C)(C)C3[C@@H](O[C@@H]3O[C@H](CO)[C@@H](O)[C@H](O)[C@H]3O)C[C@]12C (stereo partly specified) | -0.753% (inactive) |  | 
14 | CC(C)c1cc(C(=O)N2CC[C@@H](NC(=O)C3CC3)C2)n[nH]1 | -17.8% (inactive) |  | 
15 | C/C=C/C(O)C1OC(=O)CC1Nc1ccc(C(=O)O)cc1 (stereo unspecified) | 4.31% (inactive) |  | 
16 | O=C1CC2(CCCC2)[C@H](O)C(=O)N1CCCCN1CCN(c2ncccn2)CC1 | 2.44% (inactive) |  | 

Row | SMILES | max response | Potency | outcome
17 | CC(C)CCC1(O)C(=O)C(C)(C)C(O[C@@H]2O[C@H](CO)[C@@H](O)[C@H](O)[C@H]2O)C(C)(C)C1O (stereo partly specified) | 0.265% (inactive) |  | 
18 | COc1cc2ncnc(Nc3cccc(Cl)c3F)c2cc1OC(=O)N1CCN(C)C[C@H]1C | -58.2% (inactive) |  | 
19 | C/C1=C\CC[C@]2(C)O[C@@H]2[C@H](O)[C@H](C(C)C)[C@H](OC(=O)/C=C/c2ccccc2)C1 | -51% (inactive) |  | 
20 | CC(C)O[C@@H]1O[C@H](CO)[C@@H](O)[C@H](O)[C@H]1O | 1.32% (inactive) |  | 
21 | CCc1cnn2c(NCc3ccc[n+]([O-])c3)cc(N3CCCCC3CCO)nc12 (stereo unspecified) |  | 0.0046 µM (active) | 
22 | C[C@]12C=C[C@@]3(CCC4[C@](C)(CO)CCC[C@@]4(C)C3CC1)C2 (stereo partly specified) | -1.08% (inactive) |  | 
23 | Cc1cc2c(F)c(Oc3ncnn4cc(OCC(C)O)c(C)c34)ccc2[nH]1 (stereo unspecified) | -24.6% (inactive) |  | 
24 | CN1C2CCC1CC(OC(=O)[C@H](CO)c1ccccc1)C2 (stereo partly specified) | 0.824% (inactive) |  | 
25 | CCOC(=O)Nc1cc(-c2ccc(C)c(NS(C)(=O)=O)c2)nn2c(C)nnc12 |  | 7.31 µM (active) | 
26 | CCC(C)C(=O)OC1CC(O)C23C4OCC5(C(O)CC2C1(C)C(O)O4)C3C(=O)CC1(C)C(c2ccoc2)CC2OC215 (stereo unspecified) |  | 3.55 µM (active) | 
27 | Cc1cnc(NC(=O)Nc2cc(Br)c(C)cc2OCC2CNCCO2)cn1 (stereo unspecified) |  | 13 µM (active) | 
28 | C/C=C(\C)C(=O)O[C@H]1[C@@H](O[C@]2(COC(=O)CC(C)C)O[C@H](COC(=O)C(C)CC)[C@@H](OC(C)=O)[C@@H]2O)O[C@H](COC(C)=O)[C@@H](O)[C@@H]1O (stereo partly specified) | 0.451% (inactive) |  | 
29 | C[C@@]12C[C@]3(O)O[C@H](O1)[C@]1(COC(=O)c4ccccc4)[C@H]3C[C@@]12O[C@@H]1O[C@H](CO)[C@@H](O)[C@H](O)[C@H]1O | 0.654% (inactive) |  | 
30 | N#CC(c1ccnc(OCc2ccc(CN3CCOCC3)cc2)n1)c1nc2ccccc2s1 (stereo unspecified) |  |  | inactive
31 | CC(C)(O)c1ccc2c(c1)C(O)C[C@H]1[C@](C)(C(=O)O)CCC[C@]21C (stereo partly specified) | 1.1% (inactive) |  | 

— PubChem BioAssay (NCATS)
